In the library only some 3.2% were active in any assay of this set; here they are far more common.
ERK AVP inh – qHTS Assay for Inhibitors of the ERK Signaling Pathway using a Homogeneous Screening Assay | hit rate 0.99% among 72,000 | HEK293-V1b, vasopressin-stimulated pERK AlphaScreen | Potency, µM (series often up to 57.5 µM), inactives show at the top dose activity, negative = inhibition, most hits filed as inhibitors | AID 995, 2007; note: potency is the fitted concentration of half-maximal effect; % is set by controls: 0 for no effect and ±100 for the full control effect; nearly all actives have a fitted effect of over 55% in size
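qHTS, compounds titrated on V1b-expressing HEK293 cells. Preincubation 30 min at 37C, vasopressin 25 nM for 5 min, lysis 10 min, bead incubation 5 hr at room temperature.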
p53ts 32C kill – qHTS Screen for Compounds that Selectively Target Cancer Cells with p53 Mutations: Cytotoxicity of p53ts Cells at the Permissive Temperature. H1299-p53A138V at 32C, ATP luminescence viability, 24 h. Potency, µM (doses to about 46.1 µM), for the others: at the top dose activity change, negative = cytotoxicity, usual class: cytotoxic. hit rate 0.93% among 130,000;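 note: potency is the fitted concentration of half-maximal effect; 0% = DMSO and -100% = full killing by reference compound; nearly all actives have a fitted effect of over 55% in size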
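Viability by ATPlite luminescence after 24 h compound treatment (up to 46 uM) at the permissive 32C. Cells are H1299 carrying p53 A138V. Scale runs from DMSO basal to 100 uM tamoxifen as full kill; AC50 from Hill fits.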
Tau fil binding – qHTS Assay for Tau Filament Binding | AID 596, 2007 | hit rate 2% among 71,000 | Potency, µM (top dose mostly 57.1 µM), without a hit: at the top dose activity change, negative = inhibition | Microtubule-associated protein tau (Homo sapiens), P10636 | recombinant tau filaments, thioflavin S fluorescence, 15 h; filaments grown with octadecylsulfate alongside compound;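 note: potency is the fitted concentration of half-maximal effect; % is set by controls: 0 for no effect and ±100 for the full control effect; actives lower thioflavin S fluorescence by blocking filaments or displacing dye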
Target sequence (P10636 whole entry, looked up): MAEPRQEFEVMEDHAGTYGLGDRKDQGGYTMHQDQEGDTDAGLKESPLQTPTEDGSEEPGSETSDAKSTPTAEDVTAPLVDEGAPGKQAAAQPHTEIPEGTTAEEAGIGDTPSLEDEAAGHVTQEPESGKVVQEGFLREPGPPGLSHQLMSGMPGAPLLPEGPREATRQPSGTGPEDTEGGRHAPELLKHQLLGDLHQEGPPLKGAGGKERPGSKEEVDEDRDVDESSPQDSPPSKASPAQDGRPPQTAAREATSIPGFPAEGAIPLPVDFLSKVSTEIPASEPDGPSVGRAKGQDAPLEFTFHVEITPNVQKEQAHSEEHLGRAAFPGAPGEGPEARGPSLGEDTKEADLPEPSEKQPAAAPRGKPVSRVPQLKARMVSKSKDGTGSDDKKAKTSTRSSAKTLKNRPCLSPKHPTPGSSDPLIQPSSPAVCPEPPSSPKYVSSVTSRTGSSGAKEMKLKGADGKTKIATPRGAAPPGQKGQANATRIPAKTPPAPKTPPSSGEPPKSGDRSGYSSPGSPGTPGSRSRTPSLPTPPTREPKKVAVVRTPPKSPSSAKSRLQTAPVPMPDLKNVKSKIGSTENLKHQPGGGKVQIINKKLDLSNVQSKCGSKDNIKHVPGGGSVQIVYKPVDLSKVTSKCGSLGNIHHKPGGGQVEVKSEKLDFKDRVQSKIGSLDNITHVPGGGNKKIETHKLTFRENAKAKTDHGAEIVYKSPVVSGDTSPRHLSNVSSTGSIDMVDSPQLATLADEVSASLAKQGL
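Recombinant tau protein (human, 1 uM final) plus 30 uM ODS in HEPES pH 7.4 with NaCl, DTT and thioflavine S. Compound present from the start; fluorescence at 510 nm after 15 h, 37 C.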
p53ts 39C kill – qHTS Screen for Compounds that Selectively Target Cancer Cells with p53 Mutations: Cytotoxicity of p53ts Cells at the Nonpermissive Temperature; H1299-p53A138V viability at 39C, ATP luminescence, 24 h; Potency, µM (highest dose often 46.1 µM), inactives show at the highest dose activity change, negative = cell killing, actives largely listed as cytotoxic; hit rate 1.5% among 130,000; AID 902, 2007; note: potency is the fitted concentration of half-maximal effect; % is set by controls: 0 for no effect and ±100 for the full control effect; nearly all actives have a fitted effect of over 55% in size
YjeE inh – qHTS Assay for Inhibitors of YjeE. tRNA threonylcarbamoyladenosine biosynthesis protein TsaE (Escherichia coli (strain …. purified YjeE enzyme, qHTS inhibition assay. Potency, µM. hit rate 0.05% among 71,000
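Fluorescence polarization of a BODIPY Texas Red–ADP probe (2 uM) bound to purified YjeE (10 uM) was read after 15 min room-temperature incubation with compounds. Loss of polarization marks inhibitors; ADP serves as titrated control.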
DNA Pol III inh – qHTS Assay for Inhibitors of DNA Polymerase III Holoenzyme System | reconstituted DNA polymerase III holoenzyme replication, biochemical | Potency, µM (top dose mostly 57.1 µM), for inactives: top-dose activity change, negative = inhibition | AID 603, 2007 | hit rate 0.25% among 71,000; note: potency is the fitted concentration of half-maximal effect; % is set by controls: 0 for no effect and ±100 for the full control effect
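Reconstituted *E. coli* holoenzyme (0.35 nM Pol III, 1 nM beta, 154 nM SSB, 2 nM primase) was preincubated with compound for 15 min at RT. Synthesis on 1.4 nM ssM13Gori ran 35 min, then was stopped with PicoGreen/EDTA and read as dsDNA fluorescence.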
* hit, by the source's call; i = inactive; ? = inconclusive; . = not tested or not shown; [ ] = dose if it differs, or a comment. Calls come from the whole dose curve; as a rule, active = well fitted curve in the direction sought with a large enough effect; inconclusive = small, poorly fitted or top-dose-only effect, or another doubt; inactive = no such curve, though single readings can be large; an effect the other way counts as inactive or inconclusive.

SMILES	ERK AVP inh	p53ts 32C kill	Tau fil binding	p53ts 39C kill	YjeE inh	DNA Pol III inh
CNC1=C(Br)C(=O)c2ccncc2C1=O	?	0.794µM*	15.8µM*	2µM*	i	-12.7%
C/C(=N\O)c1ccc(N2C(=O)C3CC=C(Cl)CC3C2=O)cc1 (stereo not given)	-23.5%	-5.7%	3.16µM*	-4.8%	i	-3.7%[11.4 µM]
COc1ccccc1-c1cc(C(F)(F)F)nc(S(=O)(=O)CCCC(=O)N2CCOCC2)n1	25.1%	?	-17.5%	?	i	-0.4%
O=C1C(Cl)=C(NCCN2CCOCC2)C(=O)c2ncccc21	-77.3%	3.16µM*	.	5.01µM*	.	.
O=c1oc2ccccc2cc1-c1cn2cc(Cc3ccc(F)cc3)sc2n1	.	-3.2%	.	-6.4%	.	.
O=C(c1ccc(CSc2nc3ccncc3n2Cc2ccccc2F)cc1)N1CCCCC1	.	-20.5%	.	?	.	.
CCN(CC)c1ccc(NC(=O)C2COc3ccc(OC)cc3C2)c(C)c1 (stereo not given)	.	15.2%	.	?	.	.
Cc1ccc(C(=O)Nc2nc3ccc(S(C)(=O)=O)cc3s2)s1	-12.8%	10µM*	-8.5%	12.6µM*	i	0.4%
O=C(COc1ccccc1Cl)Nc1ccc(Cl)cn1	31.6%	12.6µM*	2.7%	15.8µM*	i	-3.1%
COc1ccccc1-c1nc(N(C)Cc2ccco2)c2ccccc2n1	-28.6%	10.2%	7.94µM*	-8.2%	i	-3.3%
O=c1c(-c2ccc(F)cc2)nc2cncnc2n1Cc1ccc(F)cc1	?	-11.4%	12.6µM*	-17.3%	i	-7.5%
COc1ccc(-c2nc(C#N)c(NCc3ccccc3Cl)o2)cc1	?	-3.1%	144.8%	-13.5%	i	3.9%
O=C(NC1=NCCS1)C1COc2ccccc2O1 (stereo not given)	-9.2%	12.6µM*	-4.5%	12.6µM*	i	-3.1%
Cc1ccc(NC(=O)Cn2cc(C(=O)C3CC3)c3ccccc32)cc1	.	1.9%	.	9.1%	.	.
COc1ccc(OC)c(CNC(=O)C2CCCCN2S(=O)(=O)c2ccc(F)cc2)c1 (stereo not given)	.	9.4%	.	10.8%	.	.
Nc1c(S(=O)(=O)O)cc(Nc2ccc(Nc3nc(Cl)nc(Nc4ccc(S(=O)(=O)O)cc4)n3)c(S(=O)(=O)O)c2)c2c1C(=O)c1ccccc1C2=O	?	?	-19.7%	?	50.1µM*	39.8µM*
CC(C)c1ccc(NS(=O)(=O)c2ccc3nc(-c4ccccc4)[nH]c3c2)cc1	.	?	.	20µM*	.	.
C[C@@H]1O[C@@H](OC[C@@H]2O[C@@H](Oc3c(-c4ccc(O)c(O)c4)oc4cc(O)cc(O)c4c3=O)[C@H](O)[C@H](O)[C@@H]2O)[C@H](O)[C@H](O)[C@@H]1O	.	.	?	.	i	-6.2%
COc1cccc2c(=O)n(CC(=O)NC3CCCC3)ccc12	.	-6.7%	-5.4%	15.6%	i	0.4%
Cc1cccc(S(=O)(=O)c2c(N)n(/N=C/c3ccco3)c3nc4ccccc4nc23)c1	-11.9%	22.1%	-27.7%	10.0%	i	-3.5%
CCCCN(CC)S(=O)(=O)c1cccc2cccnc12	.	7.9%	-3.1%	-5.0%	i	-2.6%
CCC(=O)Nc1cccc(-c2nc3ccccc3c(=O)o2)c1	3.8%	12.6µM*	1.4%	10µM*	i	-9.7%
CCN(c1cccc(C)c1)C(CNS(=O)(=O)c1ccccc1)c1ccccc1 (stereo not given)	.	17.4%	.	12.6µM*	.	.
COc1cc2c(cc1NCc1ccccn1)oc1ccccc12	-17.8%	-5.6%	31.6µM*	-16.2%	i	-7.4%

Bioassay records from PubChem.
